Results reported in the supplement of paper PMC6555819.

tested on: PPARa:RXRa (NR concentration 270 nM, RXRa partner concentration 90 nM); experiment: PBM binding z-score (relative to random genomic background probes); higher = stronger binding; sequences stand for … in GC…GCGATTGACAGCGTAGAATGAAGG
How it was run: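 On custom Agilent 4×180K arrays, double-stranded probes with 34-nt variable regions carried direct-repeat seeds, single-nucleotide variants, half-site ablations or random human genomic background. Ligand-free nuclear receptor dimers were applied for 1 h, and binding was read with antibodies against each partner (one per run). Binding z-scores come from regression-normalized fluorescence, with the random background probes as reference.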

Sequence	PBM binding z-score
CAAACTAGGACAAGAGGTCAAAGTCCGCTTCCCG	5.48
GGAACAAGGGCAAAGTTGATAGCATCTGTCGACG	3.56
ACTTACGGGTCAAAGAGGTTATAGCACGCGTATA	5.71
CCGACTGGGGCATAAGGTTACCAGAAGCCAGCCC	2
ACTATTAGTTGAGACGAGAGCAACCGATAGGTTG	-0.533
TCGAGTAGGTTAGTCAGGGCATTCAGCCAACATA	0.625
TCGAGTAGGTGAGGGGCATTCAGAATGGCGTCGA	1.47
ATATGTAGGTTAAGGTTCATTCAGGTTGGTTCGC	5.83
AGAATGAGGTTATTCGTAGATCAGGGAAGAAAGT	3.43
GCGACTGGGGCACAGCAGGTTACCATAAGGTTGG	0.996
GGAACGCGGGCATTCGAGTTGATAGCATGGCGAT	-1.13
CCTACTGGGCTACGAAAGGTCATTGATTCAGTGA	4.28
ACTTACCGGTCAACGAGGTTATAGCACGCGTATA	2.3
CTCGAAAGGTCGTGCTCAGGTGAGGATACCAAAC	4.86
GCTATGAGTTGAAAGGGCAACCGAATGATTCTCG	3.11
ATTTGTAGGTTAAGGGTCATTCAGGTTGGTTCGC	6.21
TATTGTAGATCAAGCAGGTTAAGAAAGCCTGAGT	0.359
CGTCATAGTTCAACTAAGGTAACGTAAAGCACGC	3.13
TGTCAAAGTTCAAAGGTAACCTAAGTATCCACAC	6.03
CGTCCATGGTCAGAGAGGTCAGTGAATGCCGAGT	2.51

Sequence	PBM binding z-score
ACTCGGAGGACAAAGGTCAGAGGTACGCCAGTGA	5.14
CTCGAAAGGTCGGTTTAGGTGAGTATACGGATAA	2.44
TAGCCTAGGTCATGGGGGCCAGTATAGTGTCGGC	4.64
ATCTCTAGGTAAAAGTTCAGGGAATCCCGAGGAT	4.42
CTCGAAAGGTCGTGCTCAGGTGTGTATACCAAAC	4.72
ACTTACGGGTCGACGAGGTTATAGCACGCGTATA	2.97
AGTCAAAGTTCTCTAGGTAACGTAAGATTCAGCT	0.668
AGAATGCGGTTATACGTAGATCAGGGAAGAAAGT	-0.235
AGAATGAGGTTCAGATCAGGGAAACAGAATACAT	1.14
CCTACTGGGCCATCAGGTCACTGATATCAACGTT	2.54
CGTCCAAGGTCAGCAGGTTAGTGAAAGCGACGTG	4.15
CGTCCAAGGTGAATGCTAGGTCAGTGAAAGCATT	1.73
TGAATGAGGTTATAAGATCAGGGTACGTTGCAAA	2.72
TCTGCTAGCTCAACGATGGTCAGCTAATCTGCTA	-0.335
TCTTGTAGATCAAGCGGGTTAAGAAAGCCTGAGT	0.817
ATATGTAGGTTATTGGGTCATTCAGTTTGCGCAT	5.16
ATCTCTAGGTAACCAGTTCAGTGAAAGAGAGGAC	1.26
TCTTGTAGACCAAGCAGGTTAAGAAAGCCTGAGT	0.881
CCTACTGGGCCATTCAGAGCTCATTGATCATATG	0.169
AGAATGAGGTTATTAAGATCAAGGAATTGCGGTC	2.85
